DT40 TDP1 CPT: growth inhibition of DT40 Tdp1-/-;hTDP1 cells with camptothecin (screen for TDP1 inhibitors). 420,000 tested, 12% active. chicken DT40 Tdp1-/-;hTDP1 cells + 20 nM CPT, ATP luminescence, 48 h. Potency, µM (highest dose often 46.2 µM), actives largely listed as inhibitors; further: nearly all actives have a fitted effect of over 55% in size
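Chicken DT40 Tdp1-/- cells complemented with human TDP1, 400 cells/well, exposed to compounds plus 20 nM camptothecin for at least 48 h at 37 C; viability read as ATP content by CellTiter-Glo luminescence.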
DT40 TDP1 no CPT: qHTS for Inhibitors of human tyrosyl-DNA phosphodiesterase 1 (TDP1): qHTS in cells in absence of CPT | DT40 Tdp1-/- hTDP1 cells, no CPT, ATP luminescence, 48 h | Potency, µM (titrated, usually from 46.2 µM), usual class: inhibitors | 420,000 tested, 15% active | AID 686978, 2013; further: nearly all actives have a fitted effect of over 55% in size
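Chicken DT40 Tdp1-/- cells complemented with human TDP1, screened without camptothecin (DMSO vehicle only), 400 cells/well. Compounds pin-transferred, cells incubated at 37 °C for at least 48 hr. Growth read as ATP-dependent luminescence (CellTiter-Glo, 30 min at RT).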
S2 tox: viability counter-screen for ATXN expression inhibitors; S2 cells (HEK-293 line with an ATXN2-luciferase reporter) viability, CellTiter-Fluor protease fluorescence, 24 h; Potency, µM (doses to about 56.7 µM), most hits filed as cytotoxic; 400,000 tested, 0.49% active; AID 651635; further: nearly all actives have a fitted effect of over 40% in size
ATXN2 expr inh: ATXN2 expression inhibition | HEK-293 ATXN2-luciferase reporter, luminescence, 24 h | 360,000 tested, 0.72% active | AID 1745845 | Potency, µM (top dose mostly 57 µM), usual class: inhibitors; further: nearly all actives have a fitted effect of over 55% in size
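ATXN2-luciferase reporter cells (luciferase flanked by upstream and downstream ATXN2 gene portions) were treated 24 h at 37 °C with compounds at up to 57 uM. SteadyGlo luminescence gave expression; GF-AFC fluorescence gave viability.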
HepG2 tox: kills HepG2 cells in TGF-b inhibitor counter-screen | HepG2 CAGA-GFP viability, ATP luminescence, 18 h | Potency, µM (titrated, usually from 46.1 µM), hits mostly cytotoxic | AID 588856 | 410,000 tested, 0.76% active
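HepG2 CAGA-GFP cells (1000/well, DMEM with 1% FBS) received compound, then TGF-beta at 500 pg/mL final, and were incubated 18 hours at 37 degrees C. Viability was read by CellTiter-Glo luminescence. Media-only wells were set as complete cell-killing and DMSO as no toxicity.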
TGFb inhibitor: inhibitors of TGF-b signaling; HepG2 CAGA-GFP TGF-b/SMAD3 reporter, GFP fluorescence, 18 h; TGF-beta stimulated, 500 pg/mL final; Potency, µM (highest dose often 46.1 µM), hits mostly inhibitors; 410,000 tested, 1.2% active; AID 588855; further: nearly all actives have a fitted effect of over 65% in size
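Per well, imaged GFP fluorescence of HEPG2 CAGA-GFP cells gives the signal; cells get compound, then TGF-beta (500 pg/mL final), 18 h at 37 degrees C; %Activity versus -TGF-beta and +DMSO controls.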
A number is an active result; - = inactive; ? = inconclusive; . = no result shown. Hits are enriched below; roughly 17% of the tested compounds scored in any of these assays. The call rests on the fitted dose curve; in most records, active means well fitted curve in the direction sought with a large enough effect; inconclusive means small, poorly fitted or top-dose-only effect, or another doubt; inactive means no such curve, though single readings can be large; an effect the other way counts as inactive or inconclusive.

SMILES	DT40 TDP1 CPT	DT40 TDP1 no CPT	S2 tox	ATXN2 expr inh	HepG2 tox	TGFb inhibitor
COc1cccc(CNC(=O)COC(=O)c2nc(Cl)c(Cl)c(Cl)c2Cl)c1	0.0082µM	?	?	-	-	?
CCN(c1ccc(NC(=O)CN2C(=O)NC3(CCOc4ccccc43)C2=O)cc1)C(C)C (stereo unspecified)	?	?	?	-	-	-
CC1CCN(C(=O)CSc2nc3ccccc3nc2Cc2ccccc2)CC1	14.6µM	10.3µM	.	.	-	?
COc1ccccc1-c1cc(C(F)(F)F)nc(S(=O)(=O)CCCC(=O)NCc2ccc(F)cc2)n1	2.9µM	4.1µM	.	?	14µM	?
CC(Sc1ncn[nH]1)C(=O)Nc1ccc(Cl)cn1 (stereo unspecified)	-	-	-	-	-	-
Cc1ccc(C(NC(=O)NC(C)c2ccccc2)C(Cl)(Cl)Cl)cc1F (stereo unspecified)	18µM	-	?	?	-	?
Cc1cnc(CNC(=O)CC2C(=O)NCCN2Cc2ccccc2C(F)(F)F)cn1 (stereo unspecified)	-	-	?	-	-	-
CNc1cc(C(=O)Nc2cccc(OCc3ccccc3)c2)ncn1	?	?	-	-	-	?
COc1ccc(OC)c(NC(=O)Nc2nnc(N3CCCCC3C)s2)c1 (stereo unspecified)	?	?	-	-	-	-
COc1cc(-c2cc(OC)c3c(C)oc(C)c3c(=O)c2)ccc1OC(=O)c1ccccc1F	8.2µM	21µM	.	.	-	?
O=C(Nc1ccccc1)c1cccc2c(-c3cccnc3)coc12	21µM	15µM	-	-	-	-
CCc1cc(C(=O)N2CCCC(CCC(=O)NCc3cccc(OC)c3)C2)no1 (stereo unspecified)	-	-	?	-	-	-
Nc1ccc2c3c(ccc([N+](=O)[O-])c13)CC2	?	7.3µM	-	.	-	-
COc1ccc(-c2onc(C)c2C)cc1S(=O)(=O)N1CCc2ccccc21	16µM	?	.	.	-	-
CCN(c1ccccc1)S(=O)(=O)c1ccc(NCC2COc3ccccc3O2)nc1 (stereo unspecified)	25.9µM	?	-	-	-	?
CCc1ccccc1NC(=O)c1ccc(=O)n(Cc2ccc(F)cc2)c1	-	-	-	-	-	-
CC(C)(C)n1ncc(Oc2ccccc2[N+](=O)[O-])c(Cl)c1=O	?	23µM	-	-	-	-
CC12CCC=CC1=C(C=O)C1C2CCC2(C)C(O)CCC12 (stereo unspecified)	?	25.9µM	?	?	-	-
NC(Cc1ccc(C(F)(F)F)cc1)c1csc(Nc2ccc(S(N)(=O)=O)cc2)n1 (stereo unspecified)	13µM	21µM	?	?	-	?
CC(C)Cc1nnc(NC(=O)C2=COCCO2)s1	-	-	-	-	-	-
O=C(Nc1ccc([N+](=O)[O-])cc1)c1cn(-c2ccccc2)nc1-c1cc2ccccc2o1	8.2µM	10µM	?	-	-	-
COC(=O)c1scc(-c2ccc(C)cc2)c1S(=O)(=O)N1CCN(c2ccccc2)CC1	11.6µM	9.2µM	-	-	-	?
COc1cccc(N2CCN(C(=O)c3cnn(-c4ccc(C)cc4C)c3C3CCN(C(=O)OC(C)(C)C)CC3)CC2)c1	?	20.6µM	?	?	-	?
CC[C@@H](C)[C@@H]1CN([C@@H](CN2CCC[C@H]2CN2C(N)=NC[C@H]2C(C)C)C(C)C)C(=N)N1CCc1ccc(Cl)c(Cl)c1	?	16.4µM	-	-	-	-
CCc1ccc(NC(=O)CSc2nc(NS(=O)(=O)c3ccccc3)cc(=O)[nH]2)cc1	25.9µM	16.4µM	-	-	-	?
SMILES	DT40 TDP1 CPT	DT40 TDP1 no CPT	S2 tox	ATXN2 expr inh	HepG2 tox	TGFb inhibitor
COc1ccc(CNc2nc(NC(C)=O)nn2-c2ccccc2)cc1	-	-	-	-	-	-
O=C(NC(c1ccccc1)c1cnccn1)C1CCN(CCOc2ccc(Cl)cc2Cl)CC1 (stereo unspecified)	16µM	18µM	13µM	?	-	?
CC(C)S(=O)(=O)c1oc(-c2cccs2)nc1S(=O)(=O)c1ccc(F)cc1	0.65µM	0.46µM	.	.	3.5µM	2.5µM
O=C(CSc1nc2c(c(=O)[nH]1)CN(Cc1ccc(F)cc1)CC2)Nc1ccc(F)cc1	21µM	16µM	?	-	-	-
CCOCc1c(C(=O)N2CCN(CC(=O)Nc3ccc(F)cc3)CC2)oc2ccccc12	-	-	-	-	-	-
COc1ccccc1C1NC(=O)c2n[nH]c(-c3cccs3)c21 (stereo unspecified)	?	?	-	-	-	-
CC(=O)Nc1c(C)nn(-c2ccccc2)c1N1CCC(C(=O)Nc2ccc(C)cc2Cl)CC1	?	?	.	.	-	-
COc1cccc(CNC(=O)CCl)c1	-	-	-	-	-	-
COc1ccc(-n2c(C)nc3c(cnn3-c3ccc(C)cc3)c2=O)cc1	14.6µM	?	-	-	-	?
c1ccc(Oc2nc(-c3ccccn3)nc3ccccc23)cc1	2.6µM	2.1µM	-	?	-	-
Cc1ccc(C)c(OCc2cc(C(=O)N(C)Cc3nccs3)no2)c1	-	-	-	-	-	-
OC1CCCN(c2c3c(nc4cc(-c5cccc(F)c5)nn24)CCCC3)C1 (stereo unspecified)	23.1µM	?	-	.	-	-
CCc1ccc(-c2nc(CS(=O)CC(=O)NCCc3ccccc3)c(C)o2)cc1 (stereo unspecified)	-	-	-	-	-	-
O=C(NCc1ccc(F)cc1)c1cc(C2CCCCN2C(=O)c2ccc3c(c2)CCO3)on1 (stereo unspecified)	18.4µM	18.4µM	?	-	-	-
Cc1cc(Sc2ncnc(N)c2[N+](=O)[O-])ncn1	0.291µM	0.92µM	?	?	-	?
COc1c(F)c(F)c(C(=O)O)c(Nc2ccc(C)cc2C)c1F	-	-	-	-	-	-
O=C(NCc1ccc(Cl)cc1)C(=O)NCC(c1ccc2c(c1)OCO2)N1CCOCC1 (stereo unspecified)	?	?	.	.	-	-
O=[N+]([O-])c1cccc(C=NNc2ccccc2)c1	-	?	?	-	-	-
COc1ccc(/C=C/C(=O)NC(=S)NCCc2ccc(OC)c(OC)c2)cc1	?	?	?	?	6.31µM	5.62µM
O=C(NOC(=O)c1ccccc1Cl)c1cccs1	-	-	.	.	-	-
CC(C)(C)c1cc(C(F)(F)F)nc(SCCCNC(=O)c2ccco2)n1	23µM	21µM	-	-	-	-
Cc1cccc(OCC(=O)Nc2ccc(O)c(-c3nc4ccccc4o3)c2)c1	?	?	.	.	-	-

Assay outcomes as filed in PubChem.
